{"source": "PubChem BioAssay AID1851", "about": "(National Center for Advancing Translational Sciences (NCATS), 2009)", "note": "The campaign covered roughly 16,000 compounds. About 2,600 (16%) were called active. Not shown: some 20% with an inconclusive outcome. For the sample, actives were picked, then their nearest neighbours and some compounds at random. Unmarked numbers belong to inactive results. Calls follow the shape of the dose curve; as a rule, active = well fitted curve in the direction sought with a large enough effect; inconclusive = small, poorly fitted or top-dose-only effect, or effect the other way; inactive = no such curve, though single readings can be large or run the other way. % is scaled to controls: 0 for no effect and ±100 for the full control effect."}
{"target": "Cytochrome P450 2D6 (Homo sapiens) (UniProt P10635)", "sequence (P10635 whole entry, looked up)": "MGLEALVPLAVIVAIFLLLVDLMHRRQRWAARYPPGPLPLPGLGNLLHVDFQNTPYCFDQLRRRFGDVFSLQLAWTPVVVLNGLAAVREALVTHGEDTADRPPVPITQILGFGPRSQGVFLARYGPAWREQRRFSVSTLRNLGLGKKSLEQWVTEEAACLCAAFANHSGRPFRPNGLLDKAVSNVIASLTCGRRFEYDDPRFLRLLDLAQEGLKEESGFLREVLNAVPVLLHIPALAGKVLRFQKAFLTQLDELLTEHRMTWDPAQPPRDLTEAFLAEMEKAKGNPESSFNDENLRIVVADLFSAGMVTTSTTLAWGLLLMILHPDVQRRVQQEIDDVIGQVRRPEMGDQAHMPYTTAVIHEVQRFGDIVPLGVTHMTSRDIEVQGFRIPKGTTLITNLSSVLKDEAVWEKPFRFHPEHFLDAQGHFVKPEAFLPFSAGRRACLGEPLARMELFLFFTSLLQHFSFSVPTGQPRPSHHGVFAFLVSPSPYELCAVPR", "test": "Cytochrome panel assay with activity outcomes", "conditions": "recombinant CYP, pro-luciferin dealkylation, luminescence, p450-cyp2d6; series mostly up to 57.1 µM; activity, negative = inhibition: at the top concentration"}
{"smiles": "CS(=O)(=O)Nc1ccc(Cc2noc(-c3ccc4[nH]cc(CCN)c4c3)n2)cc1", "AC50": "0.126 µM (active)"}
{"smiles": "NCCc1c[nH]c2ccc(OC(=O)C(=O)O)cc12", "activity, negative = inhibition": "-17.3% [at 11.4 µM]"}
{"smiles": "CC(=O)N1CC[N+](C)(C)CC1", "activity, negative = inhibition": "-1.9%"}
{"smiles": "O=[As](O)(O)c1ccc(N=Nc2ccc(O)cc2)cc1", "activity, negative = inhibition": "2.25% [at 11.4 µM]"}
{"smiles": "Nc1nc(N)c2nc(CNc3ccc(C(=O)N[C@H](CCC(=O)O)C(=O)O)cc3)cnc2n1", "activity, negative = inhibition": "-1.59%"}
{"smiles": "C[N+](C)(C)[C@H](Cc1c[nH]c(=S)[nH]1)C(=O)O", "activity, negative = inhibition": "-8.35% [at 11.4 µM]"}
{"smiles": "C#C[C@@]1(O)CC[C@@H]2[C@@H]3CCC4=CC(=O)CC[C@@]4(C)[C@H]3CC[C@]21C", "activity, negative = inhibition": "3.54% [at 25.6 µM]"}
{"smiles": "CC(C)CNC(=S)NC1CC2CCCC(C1)N2Cc1ccco1", "note": "(centres undefined)", "AC50": "2 µM (active)"}
{"smiles": "COCCNC(=S)NC1CC2CCCC(C1)N2Cc1cccs1", "note": "(centres undefined)", "AC50": "0.398 µM (active)"}
{"smiles": "CC1=C2C(=O)[C@@H]3[C@@H](CC=C4C[C@@H](O)CC[C@@]43C)[C@H]2CC[C@@]12O[C@H]1C[C@H](C)CN[C@H]1[C@@H]2C", "activity, negative = inhibition": "9.41% [at 11.4 µM]"}
{"smiles": "C[C@@]12CC[C@H]3[C@@H](CCC4=C(O)C(=O)CC[C@]43C)[C@H]1CCC2=O", "activity, negative = inhibition": "-13.5%"}
{"smiles": "CCCC[N+]12CCC(CC1)C(C(=O)c1cccs1)C2", "note": "(centres undefined)", "AC50": "0.282 µM (active)"}
{"smiles": "CCC1(CCSC(=N)N)C(=O)NC(=O)NC1=O", "activity, negative = inhibition": "12.5% [at 11.4 µM]"}
{"smiles": "CCCCn1c(O)c(C(CC)=NCc2ccc(F)cc2)c(=O)[nH]c1=O", "activity, negative = inhibition": "-4.9%"}
{"smiles": "C[C@H]1CC[C@]2(OC1)O[C@@H]1C[C@@H]3[C@@H]4CC[C@H]5C[C@@H](O)CC[C@]5(C)[C@@H]4CC(=O)[C@@]3(C)[C@H]1[C@@H]2C", "activity, negative = inhibition": "3.5% [at 25.6 µM]"}
{"smiles": "CC12CN3CC(C)(CN(C1)C31CCSCC1)C2=O", "activity, negative = inhibition": "-17.1%"}
{"smiles": "CCCn1c(C)c(C(=O)c2ccc3ccccc3c2)c2ccccc21", "activity, negative = inhibition": "-5.36%"}
{"smiles": "CS(=O)(=O)N1CCCC(C(=O)N2CCC3(CC2)OCCO3)C1", "note": "(centres undefined)", "activity, negative = inhibition": "8.4%"}
{"smiles": "OC1(c2ccc(Cl)cc2)CCN(Cc2c[nH]c3ccccc23)CC1", "AC50": "0.316 µM (active)"}
{"smiles": "CCCCCCC[n+]1ccc(-c2cc[n+](CCCCCCC)cc2)cc1", "AC50": "7.94 µM (active)"}
{"smiles": "C=C(C)[C@H]1CN[C@H](C(=O)O)[C@@H]1CC(=O)O", "activity, negative = inhibition": "-3.28%"}
{"smiles": "C=C1[C@@H](O)C2C=CC[C@H](C)C(=O)[C@@](C)(O)C=C[C@@H](OC(C)=O)[C@@]23C(=O)N[C@H](Cc2ccccc2)[C@@H]3[C@@H]1C", "note": "(some centres undefined)", "AC50": "inactive"}
{"smiles": "CC[C@H](C)[C@@H]1O[C@]2(CC[C@@H]1C)C[C@H]1C[C@H](CC=C(C)[C@@H](O[C@@H]3C[C@H](OC)[C@H](O[C@@H]4C[C@H](OC)[C@H](O)[C@H](C)O4)[C@H](C)O3)[C@@H](C)C=CC=C3CO[C@@H]4[C@@H](O)C(C)=C[C@@H](C(=O)O1)[C@]34O)O2", "activity, negative = inhibition": "-16.5% [at 25.6 µM]"}
{"smiles": "CN1CC[C@@]2(CCCN(C(=O)c3ccncc3)C2)C1", "activity, negative = inhibition": "-13.8%"}
{"smiles": "C[C@H](N)Cc1c[nH]c2ccc(OCc3cccs3)cc12", "AC50": "0.794 µM (active)"}
{"smiles": "N#CC(=C(/N)Sc1ccccc1N)/C(C#N)=C(/N)Sc1ccccc1N", "AC50": "0.02 µM (active)"}
{"smiles": "CC[C@@H](CO)NC(=O)[C@H]1C=C2c3cccc4c3c(cn4C)C[C@H]2N(C)C1", "AC50": "12.6 µM (active)"}
{"smiles": "CCNC(C)(C)[C@@H](SS)c1ccc(Br)cc1", "AC50": "2 µM (active)"}
{"smiles": "C[N+]1([O-])[C@H]2CC[C@H]1CC(OC(=O)[C@@H](CO)c1ccccc1)C2", "note": "(some centres undefined)", "activity, negative = inhibition": "17.4% [at 11.4 µM]"}
{"smiles": "C[C@@]12CC[C@@H]3[C@H](CCC4=CC(=O)CC[C@]43C)[C@@H]1CC[C@@H]2C(=O)Cn1cnc2c(=S)nc[nH]c21", "activity, negative = inhibition": "7.22% [at 11.4 µM]"}
{"smiles": "O=C(Nc1ccc(C(F)(F)F)cc1)c1cccn(Cc2ccc3c(c2)OC(F)(F)O3)c1=O", "activity, negative = inhibition": "-11.5%"}
{"smiles": "O=C(C[C@H](c1ccccc1)c1c(O)c2ccccc2oc1=O)c1ccccc1", "activity, negative = inhibition": "12.6% [at 11.4 µM]"}
{"smiles": "N#Cc1cccc(NC(=O)N2CCCC3(CCN(C(=O)Oc4ccccc4)CC3)C2)c1", "activity, negative = inhibition": "-9.57%"}
{"smiles": "C[C@H](N)[C@@H](O)c1ccccc1", "activity, negative = inhibition": "-7.7% [at 25.6 µM]"}
{"smiles": "S=C(Nc1ccc(Cl)cc1)NC1CC2CCCC(C1)N2C1CCCC1", "note": "(centres undefined)", "AC50": "0.501 µM (active)"}
{"smiles": "CSCC[C@@H](N)P(C)(=O)O", "activity, negative = inhibition": "3.31% [at 11.4 µM]"}
{"smiles": "Oc1cccc2cccnc12", "activity, negative = inhibition": "8.63% [at 11.4 µM]"}
{"smiles": "CC1=CC(=O)C2=C(C)C[C@@H](O)[C@@H]3[C@@H](OC(=O)[C@H]3C)[C@H]12", "activity, negative = inhibition": "3.85% [at 25.6 µM]"}
{"smiles": "COc1cc2c(cc1OC)[C@H](C)NCC2", "activity, negative = inhibition": "-5.44% [at 25.6 µM]"}
{"smiles": "Cc1ccc(S(=O)ON2CCC(C(=O)O)(c3ccccc3)CC2)cc1", "note": "(centres undefined)", "activity, negative = inhibition": "20.9% [at 11.4 µM]"}
{"smiles": "CCN1C[C@@]2(COC)CC[C@H](O)[C@@]34[C@@H]2C[C@@H]([C@@H]13)[C@]1(O)C[C@@H](OC)C2C[C@H]4[C@H]1[C@H]2OC(C)=O", "activity, negative = inhibition": "1.85% [at 25.6 µM]"}
{"smiles": "CC(O)(CS(=O)(=O)c1ccccc1)C(=O)Nc1cccc(C(F)(F)F)c1", "note": "(centres undefined)", "activity, negative = inhibition": "-1.04%"}
{"smiles": "CC(C)n1cnc2c(C(=O)N[C@H]3CN4CCC3CC4)cc(Cl)cc21", "activity, negative = inhibition": "3.65%"}
{"smiles": "CCNC(=O)[C@@H]1O[C@@H](n2cnc3c(N)ncnc32)[C@@H](O)[C@H]1O", "activity, negative = inhibition": "-3.38%"}
{"smiles": "NC(=O)CI", "activity, negative = inhibition": "-9.38%"}
{"smiles": "CN1C(=O)c2ccccc2Sc2ccc(C(=O)N3CCC4(CC3)OCCO4)cc21", "activity, negative = inhibition": "13.9%"}
{"smiles": "COc1cc(OC)c(/C=C2/C(=O)Nc3ccccc32)c(OC)c1", "activity, negative = inhibition": "2.82%"}
{"smiles": "c1ccc(N2CC[C@@]3(CCCNC3)C2)nc1", "AC50": "inactive"}
{"smiles": "N=C1c2ccccc2CN1NC(=O)c1ccc(F)cc1", "AC50": "1.26 µM (active)"}
{"smiles": "O=C(Nc1cccc(C(F)(F)F)c1)c1cccn(Cc2ccc3c(c2)OC(F)(F)O3)c1=O", "activity, negative = inhibition": "11.6%"}
{"smiles": "Oc1ccc([C@H](O)[C@@H]2CCCCN2)cc1O", "activity, negative = inhibition": "15.6% [at 11.4 µM]"}
{"smiles": "O=C(CCN1CC2CCC(CC2)C1)c1cccs1", "AC50": "2 µM (active)"}
{"smiles": "N[C@@H](CP(=O)(O)O)C(=O)O", "activity, negative = inhibition": "-1.79% [at 11.4 µM]"}
{"smiles": "O=C(O)CS(=O)(=O)C(c1ccccc1)c1ccccc1", "activity, negative = inhibition": "8.36% [at 11.4 µM]"}
{"smiles": "CC1(C)N=C(N)N=C(N)N1c1cccc(C(=O)Nc2ccc(S(=O)(=O)F)cc2)c1", "AC50": "2 µM (active)"}
{"smiles": "C=CCN1C[C@H](C)N([C@H](c2ccc(C(=O)N(CC)CC)cc2)c2cccc(O)c2)C[C@H]1C", "activity, negative = inhibition": "-2.16%"}
{"smiles": "CC(C)COC(=O)OCN1C(=O)CN(CCN2CC(=O)N(COC(=O)OCC(C)C)C(=O)C2)CC1=O", "activity, negative = inhibition": "2.09%"}
{"smiles": "COc1ccc2[nH]cc(C3=CCNCC3)c2c1", "activity, negative = inhibition": "-4.23%"}
{"smiles": "O=C(O)CC[N+](=O)[O-]", "activity, negative = inhibition": "7.9%"}
